This note sets out measurements from PubChem BioAssay (EPA / NIEHS).

“And” between values parts separate entries of the source, which are not always exact repeats. Identical values can stand only once. The source made the active and inactive calls. Rule for the calls: active = hit-call score of the fitted dose curve at least 0.9, where 1 is the maximum; inactive = score below 0.9.

Read-out in this experiment: Monokine induced gamma interferon (MIG), CXCL9 (gene 4283)
The experiment is described as follows: BSK_3C_MIG: BioMAP Diversity Plus: 3C Assay for Monokine induced gamma interferon (MIG) Biomarker Activity (AID 2283021).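 For AC50: MIG protein level measured by immunoassay in the treated endothelial cultures.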 Particulars: primary human endothelial cells (HUVEC); actives raise or lower the signal. On the procedure:
BSK_3C is a cell-based, multiplexed-readout assay that uses umbilical vein endothelium, a human vascular primary cell, with measurements taken at 24 hours after chemical dosing in a 96-well plate.BSK_3C_MIG is an assay component measured in the BSK_3C assay. It measures MIG antibody related to regulation of gene expression using ELISA technology.Data from the assay component BSK_3C_MIG was analyzed into 1 assay endpoint. This assay endpoint, BSK_3C_MIG, was analyzed with bidirectional fitting relative to DMSO as the negative control and baseline of activity. Using a type of binding reporter, gain or loss-of-signal activity can be used to understand changes in the signaling as they relate to the gene CXCL9. Furthermore, this assay endpoint can be referred to as a primary readout, because this assay has produced multiple assay endpoints where this one serves a signaling function. To generalize the intended target to other relatable targets, this assay endpoint is annotated to the cytokine intended target family, where the subfamily is chemotactic factor.
The levels of cell surface (or secreted, indicated by the prefix "s") biomarker endpoints were measured by ELISA. Overt cytotoxicity to cells in confluent adherent cultures (all systems other than the BT system) was assessed by measuring total protein levels using sulforhodamine B (SRB) staining in parallel cultures at the time of biomarker measurements, indicated as SRB endpoints. For proliferation assays for adherent cell types, individual cell types are cultured at sub-confluence and relative cell numbers quantified by SRB staining at time points optimized for each system (48 h: 3C and CASM3C systems; 72 h: BT and HDF3CGF systems; 96 h: SAg system). SRB was performed by staining cells with 0.1% SRB after fixation with 10% TCA and reading wells at 560 nm.Viability and proliferation of PBMC (T cells) was quantified by Alamar Blue reduction for the SAg and BT systems. For PBMC viability (referred to as PBMC Cytotoxicity within the assay endpoint names), cells were plated (75,000/well in a 96-well plate) and then chemical samples added for 1 h before addition of activators, SEB and TSST-1 (20 ng/mL final concentration each). Cells were incubated for 90 h. Then, Alamar Blue (20 uL/well) (Invitrogen, Cat DAL1100) was added for 6 h, and the plates were read with a fluorescence microplate reader at 546/580 nm (excitation/emission). For PBMC proliferation, cells were plated and activated as above but incubated for only 16 h prior to addition of Alamar Blue. Plates were read after 6 h.
Regarding `Cc1ccc(C(=O)c2ccccc2)cc1`, the result was inactive. In the case of `C=CC(=O)OCCC(F)(F)C(F)(F)C(F)(F)C(F)(F)C(F)(F)C(F)(F)C(F)(F)C(F)(F)F`, the result was inactive. Same read-out and setting: the value for `Oc1ccc(Cc2ccccc2O)cc1` was “inactive”. Regarding `O=C(O)C(F)(F)OC(F)(F)C(F)(F)OC(F)(F)C(F)(F)OC(F)(F)C(F)(F)C(F)(F)C(F)(F)F`, the AC50 is 58.2 µM (active) and 54.8 µM (active). On to `CCCCC(CC)C(=O)O` (stereo not given), for which the result was inactive. The same measure, in the same setting: the value for `CCCCC=O` was “inactive”; that for `CN(C)CCOC(c1ccccc1)c1ccccc1` was “inactive”; that for `CCCCCCCCCCCCCCC` was “inactive”. For the compound `NC(=NCCCCCCN=C(N)/N=C(\N)Nc1ccc(Cl)cc1)/N=C(\N)Nc1ccc(Cl)cc1`, the AC50 is 9.77 µM (active).

`CCCCCCCCCCCCOS(=O)(=O)O`: the outcome was inactive. Still for that read-out and setting: the value for `COCN(COC)c1nc(N(COC)COC)nc(N(COC)COC)n1` was “inactive”; that for `O=C(NO)c1ccccc1` was “inactive”. Turning to `O=C(CC(=O)C(F)(F)C(F)(F)C(F)(F)F)c1cccs1`, the AC50 is 51.9 µM (active) and 52.2 µM (active).

In the case of `C[C@]12CC[C@@H]3c4ccc(O)cc4CC[C@H]3[C@@H]1C[C@@H](O)[C@@H]2O`, the outcome was inactive. For `O=C(O)CCC(F)(F)C(F)(F)C(F)(F)C(F)(F)C(F)(F)F`, the result was inactive.

As to `Cc1cccc2c1ccc1ccccc12`, the result was inactive. Same read-out and setting: the value for `O=C1OC2(c3ccccc31)c1cc(I)c(O)c(I)c1Oc1c2cc(I)c(O)c1I` was “inactive”; that for `Oc1cc2ccccc2cc1O` was “inactive”.

For `O=C(NCc1ncc(C(F)(F)F)cc1Cl)c1c(Cl)cccc1Cl`, the outcome was inactive.

In the case of `OCC(CO)(CBr)CBr`, the outcome was inactive.

As for `CC(C)(C)c1ccc(O)c(O)c1`, the outcome was inactive. The same measure, in the same setting: the value for `Cc1[nH]nc2c1N=C(c1ccccc1Cl)c1cc([N+](=O)[O-])ccc1N2` was “inactive”; that for `CCOC(=O)CN[C@@H](C(=O)N1CC[C@H]1C(=O)NCc1ccc(/C(N)=N/O)cc1)C1CCCCC1` was “inactive”; that for `O=C(CCCN1CCC(O)(c2ccc(Cl)cc2)CC1)c1ccc(F)cc1` was “inactive”.

As to `CN(Cc1cnc2nc(N)nc(N)c2n1)c1ccc(C(=O)N[C@@H](CCC(=O)O)C(=O)O)cc1`, the outcome was inactive.

As for `CS(=O)(=O)c1ccc([C@@H](CC2CCCC2)C(=O)Nc2cnccn2)cc1Cl`, the outcome was inactive. On the same count and under the same terms, the same measure for `C=CC(C)(CCC=C(C)C)OC(C)=O` (stereo not given): “inactive”; for `O=S(=O)(O)C(F)(F)C(F)(F)C(F)(F)C(F)(F)C(F)(F)C(F)(F)C(F)(F)C(F)(F)C(F)(F)C(F)(F)F`: “inactive”. `OCCN1CN(CCO)CN(CCO)C1`: the AC50 is 36.6 µM (active).

For `OCC(F)(F)C(F)(F)C(F)(F)C(F)(F)C(F)(F)C(F)(F)C(F)(F)C(F)(F)C(F)(F)C(F)(F)C(F)(F)F`, the outcome was inactive. Same read-out and setting: the value for `O=C1NS(=O)(=O)c2ccccc21` was “inactive”. In the case of `C=COC(=O)C(C)(C)CCCCCC`, the AC50 was 33.9 µM (active). On to `CC(=O)Nc1ccc(O)cc1`, for which the outcome was inactive. With `CCCCc1oc2ccccc2c1C(=O)c1cc(I)c(OCCN(CC)CC)c(I)c1`, the AC50 was 25.7 µM (active). With `CCCCCCCCCCCC`, the result was inactive.

With `COc1cccc(O)c1`, the outcome was inactive. For `CC1=NN(c2ccccc2)C(=O)C1`, the result was inactive. Regarding `CN(CCO)S(=O)(=O)C(F)(F)C(F)(F)C(F)(F)C(F)(F)C(F)(F)C(F)(F)C(F)(F)C(F)(F)F`, the outcome was inactive. On to `COc1cc(OC)nc(NC(=O)NS(=O)(=O)Nc2ccccc2C(=O)N(C)C)n1`, for which the result was inactive. As for `O=C1c2ccc(O)c(O)c2C(=O)c2c(O)ccc(O)c21`, the result was inactive.

The AC50 is the midpoint of the concentration-response curve, whichever way the signal moves.
